USP10 block = human USP10 deubiquitinase inhibition. Q14694. 47,000 tested, 1.1% active. purified USP10, Ub-rhodamine fluorescence, 60 min. inhibition, % at 20 µM. AID 1645856
USP28 inh = inhibitors of human USP28 deubiquitinase; Q96RU2; purified USP28, Ub-rhodamine cleavage fluorescence, 30 min; inhibition, % at 25 µM; 47,000 tested, 3% active; AID 1645857
USP8 block = human USP8 deubiquitinase inhibition; purified USP8, Ub-rhodamine cleavage fluorescence, 30 min; 47,000 tested, 4.2% active; P40818; inhibition, % at 20 µM
USP17 block = human USP17-like deubiquitinase inhibition. AID 1645855. 47,000 tested, 6.5% active. inhibition, % at 50 µM. purified USP17, Ub-rhodamine cleavage fluorescence, 3 h
USP7 block = inhibitors of human USP7 deubiquitinase; 47,000 tested, 0.3% active; purified USP7, Ub-rhodamine cleavage fluorescence; inhibition, % at 20 µM; AID 1645854
USP30 inh = inhibitors of human USP30 deubiquitinase | purified USP30, Ub-rhodamine cleavage fluorescence | inhibition, % at 25 µM | 47,000 tested, 5.3% active
Target sequence (Q70CQ3 whole entry, looked up): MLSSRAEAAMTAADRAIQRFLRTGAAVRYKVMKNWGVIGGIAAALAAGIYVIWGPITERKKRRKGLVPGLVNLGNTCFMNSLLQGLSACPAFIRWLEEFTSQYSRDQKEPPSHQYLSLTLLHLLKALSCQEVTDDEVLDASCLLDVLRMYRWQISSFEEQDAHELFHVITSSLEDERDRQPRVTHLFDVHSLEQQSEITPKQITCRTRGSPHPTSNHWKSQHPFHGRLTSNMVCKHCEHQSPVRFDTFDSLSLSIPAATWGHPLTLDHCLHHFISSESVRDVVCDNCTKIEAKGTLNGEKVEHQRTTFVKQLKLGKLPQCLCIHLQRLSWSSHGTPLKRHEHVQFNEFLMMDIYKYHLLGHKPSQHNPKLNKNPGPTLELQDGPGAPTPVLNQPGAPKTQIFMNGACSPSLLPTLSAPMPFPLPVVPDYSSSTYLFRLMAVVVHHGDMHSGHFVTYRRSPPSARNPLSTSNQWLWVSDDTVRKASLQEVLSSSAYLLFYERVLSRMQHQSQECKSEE
Each line names hits and unclear results; the compound was inactive in the other large screens. Hits are enriched below; roughly 13% of the tested compounds scored in any of these assays. Cut-off read from the data, not from the text of the source: active = inhibition above about 30%; inactive = the rest.

O=C1CCN(c2ncnc3cc(-c4ccc(F)cc4)sc23)CC1	USP17 block 31
CCc1nn2c(S(=O)(=O)N3CCN(c4ccccc4)CC3)c(C)nc2s1	USP30 inh 38.7
CCOC(=O)c1cnn(-c2ccc(C(=O)NCCCN3CCCCCC3)cc2)c1N	none
COc1cccc(OC)c1C(=O)Nc1ccc2c(c1)CN(C(C)=O)CC2	none
NCCNC(=O)N1CCc2nc3ccccc3n2C(Cc2ccccc2)C1 (centres undefined)	none
CCn1c(SCC(=O)N2CCc3ccccc32)nnc1-c1ccc2c(c1)OCCO2	USP17 block 58, USP30 inh 74
Cc1sc2ncnc(Oc3ccc4c(c3)OCO4)c2c1C	none
Cc1c(C(=O)NCCCN2CCOCC2)oc2ccc3c(c12)C(=O)CC(C)(c1ccc(Cl)cc1)O3 (centres undefined)	USP28 inh 41.6
CC(=O)N[C@@H](CSC1=C2NC(=O)\C(C)=C/C=C\C=C\[C@@H](C)[C@@H](O)CC(=O)/C(C)=C/C[C@H](O)/C=C/[C@H](C)[C@@H](O)[C@H](C)/C=C(\C)C(=O)c3c(O)c(C)cc(c3C1=O)C2=O)C(=O)O	none
COc1cccc(C(=O)NCc2cc(-c3ccc(F)cc3F)on2)c1OC	USP30 inh 40
Nc1c(-c2ccccn2)nsc1C(=O)N1CCN(c2ccc(F)cc2)CC1	USP30 inh 36
COc1ccc(-c2ccc(CCC(=O)Nc3cccc4ccccc34)o2)cc1	none (no result: USP17 block)
COCCn1c(=O)[nH]c2cc(C(=O)Nc3cc(OC)c(OC)c(OC)c3)ccc2c1=O	none
CCC(=O)Nc1c(C)noc1/C=C\c1ccc(S(=O)(=O)Nc2ccc(F)cc2F)cc1	USP30 inh 45.6
O=C(Nc1nc(C(=O)N2CCN(c3ccccc3F)CC2)co1)c1ccccc1	none
O=C1CC(C(=O)Nc2ccc3c(c2)OCO3)n2ncnc2N1 (centres undefined)	none
Cc1ccc(-c2nc3c(c(SCC(=O)c4ccccc4)n2)COC(C)(C)C3)cc1	none
COc1ccc(CCN2CC(=O)N3CCc4c([nH]c5ccccc45)C3(C)C2=O)cc1 (centres undefined)	none
Cc1cccc(Nc2ccccc2C(=O)OCC(=O)Nc2ccc(N3CCOCC3)cc2)c1C	none
N#Cc1cccc(NC(=O)C(Cc2c[nH]c3ccccc23)NC(=O)c2cccs2)c1 (centres undefined)	USP30 inh 33
CCn1c(=O)c2sccc2n2c(CCC(=O)NCCC3=CCCCC3)nnc12	none
CC(C)Cc1nc2oc3c(N(C)CCO)ncnc3c2c2c1CCC2	USP28 inh 40.5, USP30 inh 90.8
N#Cc1cccc(NC(=O)N2CCc3nc4ccccc4n3CC2)c1	USP30 inh 32.7
COCCN1Cc2cccc(C(=O)NCc3ccc(OC)cc3)c2C1=O	none
O=C(Cn1cnc2c(cnn2-c2ccc(F)cc2)c1=O)Nc1ccc2c(c1)OCCCO2	none
O=C(OCC(=O)N1CCOCC1)c1cc(-c2ccccc2)c(N2CCOCC2)s1	none
Cc1ccccc1NS(=O)(=O)c1cc2[nH]c3c(c2cc1C)C(=O)CCC3	USP28 inh 57, USP8 block 40, USP17 block 58, USP30 inh 69
Cc1ccc(S(=O)(=O)[C@H]2CS(=O)(=O)C[C@@H]2NCc2ccccc2)cc1	none
CCNC(=O)c1cn(-c2ccc(S(=O)(=O)N3CCCC(C)C3)cn2)cn1 (centres undefined)	USP17 block 44 (no result: USP28 inh, USP30 inh)
COc1ccc2[nH]c3c(c2c1)CCN1C(=O)N([C@@H](C)C(=O)N2CCC[C@H]2C(=O)O)C(=O)[C@]31C	none
O=C(NC1CCCCC1)c1cccn1Cc1noc(C2CC2)n1	none
COc1ccc(C(=O)Nc2nccnc2C(=O)N2CCN(c3ccccc3F)CC2)cc1	none
CC1CC1c1nnc(C2(c3ccc(F)cc3)CCOCC2)o1 (centres undefined)	none
O=C(CSc1nnc2n(-c3ccccc3)c(=O)c3ccccc3n12)c1ccc(F)cc1	USP8 block 36.4
COc1ccccc1CN1CCC(c2nn(C)c3nccnc23)CC1	none
Cc1noc(C)c1CC(=O)Nc1nnc(-c2ccc(C(C)C)cc2)s1	USP8 block 32
Cc1cccc(S(=O)(=O)N2CCc3nc4ccccc4n3CC2)c1	USP17 block 84.1
O=C(COC(=O)C1CCCN1C(=O)C12CC3CC(CC(C3)C1)C2)c1ccc(Cl)cc1 (centres undefined)	USP30 inh 51.2
Cc1ccc(N2CCCn3c2nc2c3c(=O)n(CCCc3ccccc3)c(=O)n2C)cc1	none
COc1ccccc1C1CCNc2ccccc2N1 (centres undefined)	none
Cc1ccc(C(C(=O)NCc2ccccc2)N(Cc2ccccc2)C(=O)c2ccc3c(c2)OCCO3)cc1 (centres undefined)	none
COc1ccc(-n2nc3c(c2NC(=O)c2cccs2)CS(=O)(=O)C3)cc1	none
CC(=O)c1ccc(NC(=O)/C(=C/c2ccco2)n2nnnc2-c2ccccc2)cc1	USP8 block 61.9, USP17 block 50.8
CCOc1ccccc1CNC(=O)Cc1c(C)n[nH]c1C	none
Cc1cccc(CNC(=O)C2CCCN(S(=O)(=O)Cc3ccc(Cl)cc3)C2)c1 (centres undefined)	none
COc1ccc(-n2cc(C(=O)NC(C)c3ccc4c(c3)OCCO4)c3ccccc3c2=O)cc1 (centres undefined)	USP30 inh 36
c1ccc(Cc2nn3c(-c4ccncc4)nnc3c3ccccc23)cc1	USP17 block 49, USP30 inh 36
COc1ccc(C(=O)Nc2ccc(Cn3cncn3)cc2)cc1F	USP28 inh 35
COC(=O)c1cc(NC(=O)/C=C/c2ccc(Cl)cc2)ccc1N1CCOCC1	USP28 inh 50
CCn1c(=O)[nH]c2c(C(=O)N3CCc4ccccc4C3)snc2c1=O	none
COc1c2nc3ccccc3oc-2cc(=O)c1OC	USP8 block 58, USP17 block 71
c1coc(-c2cc3nc(NCCCn4ccnc4)ccn3n2)c1	USP17 block 45.8
COc1ccc2c(c1)CCc1c-2n[nH]c1C(=O)N1CCN(c2ccccn2)CC1	none
O=C1CCCN1Cc1ncn2c1CN(C(=O)N1CCCC1)CCC2	none
O=C(NCc1ccc(Cl)cc1)Nc1cccc2ccccc12	USP8 block 95, USP17 block 68, USP30 inh 35
N#Cc1cccc(NC(=O)N2CCC(CCOc3ccccc3)CC2)c1	USP30 inh 32.9
O=C(CSc1nnc(C2CC2)n1-c1ccccc1)c1ccc(F)c(F)c1	USP30 inh 32.2
O=C(c1ccc(N2C(=O)CCS2(=O)=O)cc1)N(Cc1ccccc1)c1ccccc1	none (no result: USP28 inh, USP30 inh)
Cc1nc(-c2ncc(C)[nH]2)cc(C2CCCN(C(=O)Cc3ccc(F)cc3)C2)n1 (centres undefined)	none

Compound activity (PubChem BioAssay)
